{"source": "paper PMC8384837", "about": "“Expanding the binding specificity for RNA recognition by a PUF domain”", "assay_in_all_cases": "yeast three-hybrid, YBZ-1, SC-Leu-His + 0.5 mM 3-AT, 4 days", "conditions_in_all_cases": "tags: N-Gal4 AD-HA kept; label: inside an RPR1-promoter hybrid RNA with tandem MS2 sites; ssRNA", "key": {"PUM1 PUF domain R3-RST": {"target": "PUM1 PUF domain R3-RST (Homo sapiens, UniProt Q14671 828-1176, C935R;R936S;Q939T)", "method_in_brief": "(§1)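 Each repeat of the Pumilio-1 PUF domain was randomized at its three base-contacting residues, and these libraries were co-expressed from a centromeric plasmid with matching RNA elements in strain YBZ-1. After four days on SC-Leu (input) or SC-Leu-His + 0.5 mM 3-AT (selection), the repeat regions were PCR-amplified and Illumina-sequenced. The interaction score compares variant frequency between input and selection as a log change, computed in log2 with a pseudocount of 1 for absent variants.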"}, "PUM1 PUF domain R3-RDR": {"target": "PUM1 PUF domain R3-RDR (Homo sapiens, UniProt Q14671 828-1176, C935R;R936D;Q939R)", "method_in_brief": "as §1"}, "PUM1 PUF domain R5-KKL": {"target": "PUM1 PUF domain R5-KKL (Homo sapiens, UniProt Q14671 828-1176, C1007K;R1008K;Q1011L)", "method_in_brief": "as §1"}, "PUM1 PUF domain R5-EKC": {"target": "PUM1 PUF domain R5-EKC (Homo sapiens, UniProt Q14671 828-1176, C1007E;R1008K;Q1011C)", "method_in_brief": "as §1"}, "PUM1 PUF domain R5-NRF": {"target": "PUM1 PUF domain R5-NRF (Homo sapiens, UniProt Q14671 828-1176, C1007N;Q1011F)", "method_in_brief": "as §1"}, "PUM1 PUF domain R5-GQS": {"target": "PUM1 PUF domain R5-GQS (Homo sapiens, UniProt Q14671 828-1176, C1007G;R1008Q;Q1011S)", "method_in_brief": "as §1"}, "PUM1 PUF domain R5-KHT": {"target": "PUM1 PUF domain R5-KHT (Homo sapiens, UniProt Q14671 828-1176, C1007K;R1008H;Q1011T)", "method_in_brief": "as §1"}, "PUM1 PUF domain R1-RVV": {"target": "PUM1 PUF domain R1-RVV (Homo sapiens, UniProt Q14671 828-1176, S863R;R864V;Q867V)", "method_in_brief": "as §1"}, "PUM1 PUF domain R8-RWV": {"target": "PUM1 PUF domain R8-RWV (Homo sapiens, UniProt Q14671 828-1176, N1122R;Y1123W;Q1126V)", "method_in_brief": "as §1"}, "PUM1 PUF domain R1-YQR": {"target": "PUM1 PUF domain R1-YQR (Homo sapiens, UniProt Q14671 828-1176, S863Y;R864Q;Q867R)", "method_in_brief": "as §1"}}}
{"sequence": "GGCUAGAACUAGUGGAUCCCCCGGCGCCCGGCGGCUCGAGCCCGGGUAAGUGUAAUUAGUCUGCAUGCCGCCGGGCGCCAUGCCUGCAGGUCGACUCUAGAAAACAUG", "values": [{"measurement": "binding signal", "setting": "PUM1 PUF domain R3-RST", "result": "2.83 log2 enrichment (interaction score)"}, {"measurement": "binding signal", "setting": "PUM1 PUF domain R3-RDR", "result": "4.8 log2 enrichment (interaction score)"}]}
{"sequence": "GGCUAGAACUAGUGGAUCCCCCGGCGCCCGGCGGCUCGAGCCCGGGUAAGUGUUAAUAGUCUGCAUGCCGCCGGGCGCCAUGCCUGCAGGUCGACUCUAGAAAACAUG", "values": [{"measurement": "binding signal", "setting": "PUM1 PUF domain R5-KKL", "result": "2.25 log2 enrichment (interaction score)"}, {"measurement": "binding signal", "setting": "PUM1 PUF domain R5-EKC", "result": "2.3 log2 enrichment (interaction score)"}, {"measurement": "binding signal", "setting": "PUM1 PUF domain R5-NRF", "result": "5.64 log2 enrichment (interaction score)"}]}
{"sequence": "GGCUAGAACUAGUGGAUCCCCCGGCGCCCGGCGGCUCGAGCCCGGGUAAGUGUGAAUAGUCUGCAUGCCGCCGGGCGCCAUGCCUGCAGGUCGACUCUAGAAAACAUG", "values": [{"measurement": "binding signal", "setting": "PUM1 PUF domain R5-GQS", "result": "2.15 log2 enrichment (interaction score)"}, {"measurement": "binding signal", "setting": "PUM1 PUF domain R5-KHT", "result": "2.38 log2 enrichment (interaction score)"}]}
{"sequence": "GGCUAGAACUAGUGGAUCCCCCGGCGCCCGGCGGCUCGAGCCCGGGUAAGUGUCAAUAGUCUGCAUGCCGCCGGGCGCCAUGCCUGCAGGUCGACUCUAGAAAACAUG", "values": [{"measurement": "binding signal", "setting": "PUM1 PUF domain R5-KKL", "result": "2.13 log2 enrichment (interaction score)"}, {"measurement": "binding signal", "setting": "PUM1 PUF domain R5-EKC", "result": "2.59 log2 enrichment (interaction score)"}]}
{"sequence": "GGCUAGAACUAGUGGAUCCCCCGGCGCCCGGCGGCUCGAGCCCGGGUAAGUGUAAAUCGUCUGCAUGCCGCCGGGCGCCAUGCCUGCAGGUCGACUCUAGAAAACAUG", "values": [{"measurement": "binding signal", "setting": "PUM1 PUF domain R1-RVV", "result": "2.37 log2 enrichment (interaction score)"}]}
{"sequence": "GGCUAGAACUAGUGGAUCCCCCGGCGCCCGGCGGCUCGAGCCCGGGUAAGCGUAAAUAGUCUGCAUGCCGCCGGGCGCCAUGCCUGCAGGUCGACUCUAGAAAACAUG", "values": [{"measurement": "binding signal", "setting": "PUM1 PUF domain R8-RWV", "result": "5.22 log2 enrichment (interaction score)"}]}
{"sequence": "GGCUAGAACUAGUGGAUCCCCCGGCGCCCGGCGGCUCGAGCCCGGGUAAGUGUAAAUAGUCUGCAUGCCGCCGGGCGCCAUGCCUGCAGGUCGACUCUAGAAAACAUG", "values": [{"measurement": "binding signal", "setting": "PUM1 PUF domain R8-RWV", "result": "5.01 log2 enrichment (interaction score)"}, {"measurement": "binding signal", "setting": "PUM1 PUF domain R5-GQS", "result": "3.39 log2 enrichment (interaction score)"}]}
{"sequence": "GGCUAGAACUAGUGGAUCCCCCGGCGCCCGGCGGCUCGAGCCCGGGUAAGUGUAAAUUGUCUGCAUGCCGCCGGGCGCCAUGCCUGCAGGUCGACUCUAGAAAACAUG", "values": [{"measurement": "binding signal", "setting": "PUM1 PUF domain R1-YQR", "result": "6.49 log2 enrichment (interaction score)"}, {"measurement": "binding signal", "setting": "PUM1 PUF domain R1-RVV", "result": "2.58 log2 enrichment (interaction score)"}]}
